Inconclusive results are not listed. The source made the active and inactive calls. Unless noted, the call rests on the fitted dose curve; in most records, active means well fitted curve in the direction sought with a large enough effect; inconclusive means small, poorly fitted or top-dose-only effect, or another doubt; inactive means no such curve, though single readings can be large; an effect the other way counts as inactive or inconclusive.
Legend:
[1] = biological target: Voltage-gated inwardly rectifying potassium channel KCNH2 (Homo sapiens) (UniProt Q12809); experiment: qHTS Assay for Small Molecule Inhibitors of the Human hERG Channel Activity (AID 588834);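 further: lower thallium flux fluorescence means stronger hERG block; nearly all actives have a fitted effect of over 50% in size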; further: potency means the concentration at half of the fitted maximal effect
Voltage-gated inwardly rectifying potassium channel KCNH2 (Homo sapiens), sequence (Q12809 whole entry, looked up): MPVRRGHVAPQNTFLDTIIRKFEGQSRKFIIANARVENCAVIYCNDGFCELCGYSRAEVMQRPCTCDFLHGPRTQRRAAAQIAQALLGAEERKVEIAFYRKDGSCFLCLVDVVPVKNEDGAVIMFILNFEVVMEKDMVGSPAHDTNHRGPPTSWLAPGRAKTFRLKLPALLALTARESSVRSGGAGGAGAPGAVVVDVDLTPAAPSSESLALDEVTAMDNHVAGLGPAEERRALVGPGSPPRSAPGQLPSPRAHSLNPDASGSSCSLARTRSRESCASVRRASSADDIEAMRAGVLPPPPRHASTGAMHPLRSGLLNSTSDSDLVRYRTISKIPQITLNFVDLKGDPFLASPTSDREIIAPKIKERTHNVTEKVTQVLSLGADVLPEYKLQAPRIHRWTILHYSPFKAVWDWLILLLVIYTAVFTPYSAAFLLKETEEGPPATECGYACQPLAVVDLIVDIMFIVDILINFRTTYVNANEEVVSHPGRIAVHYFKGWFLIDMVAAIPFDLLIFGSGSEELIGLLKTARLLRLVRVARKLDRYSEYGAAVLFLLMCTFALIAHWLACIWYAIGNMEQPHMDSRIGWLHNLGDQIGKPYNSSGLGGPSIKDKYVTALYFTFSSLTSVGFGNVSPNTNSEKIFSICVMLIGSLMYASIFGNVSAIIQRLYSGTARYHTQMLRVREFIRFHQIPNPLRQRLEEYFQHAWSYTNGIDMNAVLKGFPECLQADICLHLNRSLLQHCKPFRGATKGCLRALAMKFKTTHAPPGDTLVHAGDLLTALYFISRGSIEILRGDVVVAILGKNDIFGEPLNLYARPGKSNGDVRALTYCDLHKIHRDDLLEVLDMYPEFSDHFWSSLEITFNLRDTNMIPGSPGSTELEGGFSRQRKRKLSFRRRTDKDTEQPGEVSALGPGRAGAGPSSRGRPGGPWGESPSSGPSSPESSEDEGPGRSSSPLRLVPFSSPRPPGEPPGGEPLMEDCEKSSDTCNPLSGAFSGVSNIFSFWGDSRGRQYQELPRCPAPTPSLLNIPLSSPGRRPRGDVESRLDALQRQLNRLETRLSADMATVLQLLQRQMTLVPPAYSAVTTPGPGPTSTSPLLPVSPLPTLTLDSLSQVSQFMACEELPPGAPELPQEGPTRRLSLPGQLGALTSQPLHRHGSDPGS
Method in brief: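 Thallium-flux (FluxOR) read-out on FDSS: fluorescence read 10 s before and 2 min after stimulation buffer. hERG-BacMam-transduced U2OS cells, compound exposure about 10 min. AC50 by standard Hill equation.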

[2] = biological target: Luciferin 4-monooxygenase (Photinus pyralis) (UniProt P08659); experiment: Biochemical firefly luciferase enzyme assay for NPC (AID 624030); further: nearly all actives have a fitted effect of over 70% in size; further: potency means the concentration at half of the fitted maximal effect
Luciferin 4-monooxygenase (Photinus pyralis), sequence (P08659 whole entry, looked up): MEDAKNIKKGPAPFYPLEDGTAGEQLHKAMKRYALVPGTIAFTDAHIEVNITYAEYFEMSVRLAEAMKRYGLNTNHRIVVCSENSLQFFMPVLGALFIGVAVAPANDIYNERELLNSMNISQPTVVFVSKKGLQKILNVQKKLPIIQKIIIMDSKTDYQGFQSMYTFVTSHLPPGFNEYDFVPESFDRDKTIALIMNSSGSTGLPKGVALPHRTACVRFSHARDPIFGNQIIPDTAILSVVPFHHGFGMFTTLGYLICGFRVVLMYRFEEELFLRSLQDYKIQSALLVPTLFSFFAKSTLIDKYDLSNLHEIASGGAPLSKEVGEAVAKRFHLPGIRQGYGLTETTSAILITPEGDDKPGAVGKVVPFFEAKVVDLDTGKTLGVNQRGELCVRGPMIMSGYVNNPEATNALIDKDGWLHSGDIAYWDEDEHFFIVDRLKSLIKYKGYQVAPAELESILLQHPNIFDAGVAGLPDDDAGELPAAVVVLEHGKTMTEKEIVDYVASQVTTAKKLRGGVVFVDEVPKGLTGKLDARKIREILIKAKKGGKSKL
Method in brief: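 Direct inhibition of firefly luciferase enzyme (10 nM final, 50 mM Tris Acetate) assessed by luminescence within 5 minutes. Percent activity scaled between DMSO and PTC124 positive control, with concentration-effect curves classified by fit quality and response.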

[3] = S16 Schwann cell viability assay (CellTiter-Glo assay) (AID 624031); further: nearly all actives have a fitted effect of over 70% in size; further: potency means the concentration at half of the fitted maximal effect
Method in brief: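 Luminescent ATP read-out (CellTiter-Glo) after 24 h compound exposure of native S16 rat Schwann cells at 37 °C. Signals were normalized between cell-free wells and DMSO-treated cells, set as 0% activity.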

[4] = S16 Schwann cell PMP22 intronic element firefly luciferase assay (AID 624032); further: nearly all actives have a fitted effect of over 30% in size; further: potency means the concentration at half of the fitted maximal effect
Method in brief: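 Luciferase reporter of PMP22 intronic-element expression in stably transfected S16 rat Schwann cells, read by ONE-Glo luminescence after 24 h compound exposure at 37 C. Activity scaled between DMSO (0%) and positive-control PTC124; concentration-effect curves quality-classified.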

[5] = S16 Schwann cell PMP22 intronic element beta-lactamase assay (AID 624044; calls by dose curve; further: nearly all actives have a fitted effect of over 15% in size; further: potency means the concentration at half of the fitted maximal effect)
Method in brief: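 Beta-lactamase reporter under a PMP22 intronic regulatory element in stable S16 rat Schwann cells; 24 h compound exposure. 460 nm blue signal normalized between DMSO (0%) and potassium clavulanate, with 535 nm FRET tracking viability; curves classed by r2 and response.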

[6] = Cytotoxicity counterscreen for NFkB agonists and antagonists (AID 624476);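 further: cells exposed to compound for 48 hours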; further: potency means the concentration at half of the fitted maximal effect
[7] = qHTS Assay for Identification of Small Molecule Agonists for NFkB Signaling Pathway. (AID 624478);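 further: compounds tested together with TNF alpha at its EC50 of 10 pM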
Method in brief: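 Activators were sought in reporter cells stimulated at the TNF alpha EC50 (10 pM final). Compound and cytokine were co-incubated 5 hours at 37 C before beta-lactamase substrate detection by dual-emission fluorescence.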

[8] = qHTS Assay for Identification of Small Molecule Antagonists for NFkB Signaling Pathway. (AID 624479; calls by dose curve;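 further: pathway stimulated with TNF alpha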; further: potency means the concentration at half of the fitted maximal effect)
[9] = Cell Proliferation Assay against the TMD8 Cell Line (AID 651645); conditions: TMD8 DLBCL cell line proliferation/viability; at 46.1 µM (top of the series) unless noted;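 further: cells exposed to compound for 48 h before reading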
Method in brief: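 Luminescent ATP read-out (CellTiter-Glo, 15 min RT) after 48 h compound exposure of log-growing TMD8 cells at 37C; percent activity scaled between DMSO as 100% and 9.2 uM bortezomib final as 0%.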

[10] = Cell Proliferation Assay against the HBL1 Cell Line (AID 651646); conditions: HBL1 DLBCL cells; at 46.1 µM (top of the series) unless noted;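 further: cells exposed to compound for 48 h before reading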
Method in brief: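 CellTiter-Glo luminescence after 48 h compound exposure at 37C gives percent activity, with DMSO as 100% and 9.2 uM bortezomib final as 0%. Cells: 500 log-phase HBL1 per well, RPMI plus 5% FBS.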

[11] = Cell Proliferation Assay against the TMD8 Cell Line (Caspase readout at 16 hrs) (AID 651712); further: potency means the concentration at half of the fitted maximal effect
Method in brief: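 Caspase-Glo luminescence measured apoptosis after a 16 h, 37 C compound exposure of TMD8 cells (500 cells/well, 5% FBS RPMI). DMSO set 0% and bortezomib at 9.2 uM final set 100% activity.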

[12] = biological target: Glutaminase kidney isoform, mitochondrial (Homo sapiens) (UniProt O94925); experiment: qHTS for Inhibitors of Glutaminase (GLS): LOPAC Validation (AID 624146);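 further: glutamate product detected by oxidase and peroxidase coupled Amplex red fluorescence gain; nearly all actives have a fitted effect of over 60% in size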
Glutaminase kidney isoform, mitochondrial (Homo sapiens), sequence (O94925 whole entry, looked up, canonical isoform): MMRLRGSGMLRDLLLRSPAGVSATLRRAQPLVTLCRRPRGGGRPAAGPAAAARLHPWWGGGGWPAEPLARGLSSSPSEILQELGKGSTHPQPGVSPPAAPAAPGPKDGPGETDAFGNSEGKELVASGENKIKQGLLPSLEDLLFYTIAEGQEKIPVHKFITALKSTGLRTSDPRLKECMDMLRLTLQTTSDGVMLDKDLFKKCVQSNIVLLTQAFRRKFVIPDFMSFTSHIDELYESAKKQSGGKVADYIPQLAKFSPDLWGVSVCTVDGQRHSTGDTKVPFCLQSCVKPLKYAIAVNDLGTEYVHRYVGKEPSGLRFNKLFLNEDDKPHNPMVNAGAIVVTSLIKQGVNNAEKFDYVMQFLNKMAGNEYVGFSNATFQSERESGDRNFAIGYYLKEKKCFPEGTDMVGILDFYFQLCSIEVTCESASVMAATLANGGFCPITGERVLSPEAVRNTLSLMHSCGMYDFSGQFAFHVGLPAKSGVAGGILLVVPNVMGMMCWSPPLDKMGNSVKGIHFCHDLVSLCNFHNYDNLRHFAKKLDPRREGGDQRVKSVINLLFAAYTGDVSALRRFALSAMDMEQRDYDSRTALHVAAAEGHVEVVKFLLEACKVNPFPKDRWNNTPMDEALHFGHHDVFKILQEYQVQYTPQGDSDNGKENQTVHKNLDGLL
Method in brief: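 Coupled fluorescence readout: glutamate oxidase/HRP/Amplex Red detect glutamate formed by hKGA from L-glutamine (1 mM solution added). Buffer 45 mM KH2PO4 pH 8.2, 0.02% Tween-20; reads at t0 and 30 min RT.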

[13] = qHTS of Trypanosoma Brucei Inhibitors: LOPAC Validation (AID 624147)
Method in brief: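 Enzyme and substrate buffer are dispensed first and compound is pin-transferred. ADP at 130 uM final then starts the reaction, which runs 45 min at room temperature. Detection reagent is added for 10 min before luminescence is imaged.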

[14] = biological target: Glucagon-like peptide 1 receptor (Homo sapiens) (UniProt P43220); experiment: qHTS of GLP-1 Receptor Agonists: LOPAC Validation (AID 624148);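 further: luminescence from a luciferase reporter switched on by cAMP; higher luminescence signal means agonism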
Glucagon-like peptide 1 receptor (Homo sapiens), sequence (P43220 whole entry, looked up): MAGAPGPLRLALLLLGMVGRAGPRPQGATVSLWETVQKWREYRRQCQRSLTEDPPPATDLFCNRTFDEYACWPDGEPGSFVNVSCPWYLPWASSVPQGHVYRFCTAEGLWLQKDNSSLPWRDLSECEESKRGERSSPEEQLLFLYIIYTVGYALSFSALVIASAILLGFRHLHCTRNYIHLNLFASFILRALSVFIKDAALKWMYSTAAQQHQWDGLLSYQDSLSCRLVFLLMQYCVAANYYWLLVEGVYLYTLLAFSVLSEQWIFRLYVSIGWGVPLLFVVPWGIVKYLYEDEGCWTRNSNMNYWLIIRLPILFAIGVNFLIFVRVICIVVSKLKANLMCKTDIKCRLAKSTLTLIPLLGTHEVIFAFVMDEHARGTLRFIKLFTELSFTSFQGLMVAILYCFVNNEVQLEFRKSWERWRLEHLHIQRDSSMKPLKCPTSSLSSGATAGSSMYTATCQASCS
Method in brief: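 Agonism scored as increased luciferase luminescence driven by cAMP in HEK293 clones carrying GLP-1R. Cells settled 12 hours, received compound for 4-6 hr at 37 deg C, 5% CO2, and were read after 12 min detection reagent at RT.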

[15] = HTS Assay for Allosteric Antagonists of the Human D2 Dopamine Receptor: Hit Validation in HTRF (AID 624455);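 further: stable D1 dopamine receptor cell line scored for blocking the D1 response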
Method in brief: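 Inhibition of the D1-mediated response is measured by HTRF in cells that stably express the D1 dopamine receptor. Compounds reaching this step are hits from calcium-flux antagonism testing at EC80 dopamine in inducible Hek293 Trex D2 cells.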

CN1C(C(=O)Nc2ccccn2)=C(O)c2sccc2S1(=O)=O
inactive: Potency [1] | Potency [2] | Potency [3] | Potency [4]

Cc1ncc([N+](=O)[O-])n1CC(C)O (configuration not stated)
inactive: Potency [1] | Potency [2] | Potency [3] | Potency [4]

CCCCCCCCCCCCCCCCCCCCCCO
inactive: Potency [1] | Potency [2] | Potency [3] | Potency [4] | Potency [5]

CCOc1cc(CC(=O)N[C@@H](CC(C)C)c2ccccc2N2CCCCC2)ccc1C(=O)O
inactive: Potency [1] | Potency [2] | Potency [3] | Potency [4] | Potency [5]

Nc1cc(C(Cl)=C(Cl)Cl)c(S(N)(=O)=O)cc1S(N)(=O)=O
inactive: Potency [1] | Potency [2] | Potency [3] | Potency [4]

O=c1oc2cc(O)ccc2s1
inactive: Potency [1] | Potency [2] | Potency [3] | Potency [4] | Potency [5]

O=C(O)c1cc(=O)c2c(OCC(O)COc3cccc4oc(C(=O)O)cc(=O)c34)cccc2o1
inactive: Potency [1] | Potency [2] | Potency [3] | Potency [4]

CC[C@]1(O)C[C@H]2CN(CCc3c([nH]c4ccccc34)[C@@](C(=O)OC)(c3cc4c(cc3OC)N(C=O)[C@H]3[C@@](O)(C(=O)OC)[C@H](OC(C)=O)[C@]5(CC)C=CCN6CC[C@]43[C@@H]65)C2)C1
active: Potency [4] 90.7 nM | Potency [5] 282 nM
inactive: Potency [1] | Potency [2] | Potency [3]

O=C(O)c1cn(-c2ccc(F)cc2)c2cc(N3CCNCC3)c(F)cc2c1=O
inactive: Potency [1] | Potency [2] | Potency [3] | Potency [4] | Potency [5]

CC(C)[C@H](N)C(=O)OCCOCn1cnc2c(=O)[nH]c(N)nc21
inactive: Potency [1] | Potency [2] | Potency [3] | Potency [4]

N=C(N=C(N)N)N1CCOCC1
inactive: Potency [1] | Potency [2] | Potency [3] | Potency [4]

C[Se]CCC(N)C(=O)O (configuration not stated)
inactive: Potency [1] | Potency [2] | Potency [3] | Potency [4] | Potency [5]

COC(=O)C1=C(C)NC(C)=C(C(=O)OCCCN2CCC(c3ccccc3)(c3ccccc3)CC2)C1c1cccc([N+](=O)[O-])c1 (configuration not stated)
inactive: Potency [2]
active: Potency [1] 2000 nM | Potency [3] 16100 nM | Potency [4] 10200 nM

CCC[C@@H]1C[C@@H](C(=O)N[C@@H]([C@H]2O[C@H](SC)[C@H](O)[C@@H](O)[C@H]2O)[C@@H](C)O)N(C)C1
inactive: Potency [1] | Potency [2] | Potency [3] | Potency [4] | Potency [5]

CN(C)C(=O)COC(=O)Cc1ccc(OC(=O)c2ccc(N=C(N)N)cc2)cc1
inactive: Potency [1] | Potency [2] | Potency [3] | Potency [4]

COC1=C(OC)C(=O)C(CCCCCCCCCCO)=C(C)C1=O
inactive: Potency [1] | Potency [2] | Potency [5]

CC(C)C[C@H](NC(=O)[C@H](Cc1ccccc1)NC(=O)c1cnccn1)B(O)O
active: Potency [6] 9.3 nM | Potency [8] 5.3 nM | Potency [11] 2.6 nM
inactive: Potency [1] | outcome [7]
3.27%: viability, percent of control [10]
1.72%: viability (% of control) [9]

O=C(c1ccccc1)c1ccc2n1CCC2C(=O)O (configuration not stated)
inactive: Potency [1] | Potency [12] | Potency [13] | outcome [14] | outcome [15]

O=C1c2ccccc2-c2n[nH]c3cccc1c23
inactive: Potency [1] | Potency [3] | Potency [4] | Potency [5] | Potency [12] | Potency [13] | outcome [14] | outcome [15]

O=C(O)CCNC(=O)c1ccc(N=Nc2ccc(O)c(C(=O)O)c2)cc1
inactive: Potency [1] | Potency [3] | Potency [4]

Nc1nc(OCc2ccccc2)c2[nH]cnc2n1
inactive: Potency [1] | Potency [12] | Potency [13] | outcome [14] | outcome [15]

COCCCOc1ccnc(CS(=O)c2nc3ccccc3[nH]2)c1C (configuration not stated)
inactive: Potency [1] | Potency [3]

Cc1c(OCC(F)(F)F)ccnc1CS(=O)c1nc2ccccc2[nH]1 (configuration not stated)
inactive: Potency [1] | Potency [2] | Potency [3] | Potency [5] | Potency [13] | outcome [14] | outcome [15]

CN(c1nccc(=O)[nH]1)C1CCN(c2nc3ccccc3n2Cc2ccc(F)cc2)CC1
inactive: Potency [2] | Potency [4] | Potency [5]
active: Potency [1] 1780 nM

NC(=NCc1ccccc1)NC(=O)c1nc(Cl)c(N)nc1N
inactive: Potency [12] | Potency [13] | outcome [14] | outcome [15]
active: Potency [1] 5620 nM

Nc1ccn([C@@H]2O[C@H](CO)[C@@H](O)C2O)c(=O)n1 (some centres not stated)
inactive: Potency [1] | Potency [2] | Potency [3] | Potency [12] | Potency [13] | outcome [14] | outcome [15]

O=C(O)c1cccnc1Nc1cccc(C(F)(F)F)c1
inactive: Potency [1] | Potency [3] | Potency [4] | Potency [12] | Potency [13] | outcome [14] | outcome [15]

O=c1cc(N2CCOCC2)oc2c(-c3ccccc3)cccc12
inactive: Potency [1] | Potency [12] | Potency [13] | outcome [14] | outcome [15]

Cc1cccc(C#Cc2ccccc2)n1
inactive: Potency [1] | Potency [13] | outcome [14] | outcome [15] | Potency [6] | outcome [7] | Potency [8] | Potency [11]
102%: viability, percent of control [10]
116%: viability (% of control) [9]

O=c1c(O)c(-c2cc(O)c(O)c(O)c2)oc2cc(O)cc(O)c12
inactive: Potency [1] | outcome [14] | outcome [15]

CC(C)c1ccc2oc3nc(N)c(C(=O)O)cc3c(=O)c2c1
inactive: Potency [1] | Potency [3] | Potency [5]
active: Potency [2] 405 nM

CC(=O)O[C@H]1C(=O)[C@@]2(C)C([C@H](OC(=O)c3ccccc3)[C@]3(O)C[C@H](OC(=O)[C@H](O)[C@@H](NC(=O)c4ccccc4)c4ccccc4)C(C)=C1C3(C)C)[C@]1(OC(C)=O)CO[C@@H]1C[C@@H]2O (some centres not stated)
inactive: Potency [1] | Potency [12] | Potency [13] | outcome [14] | outcome [15]
